Source: PubChem BioAssay (Tox21)
“And” between values parts separate entries of the source, which are not always exact repeats. Identical values can stand only once. Inconclusive results are not listed. The source made the active and inactive calls. Calls follow the shape of the dose curve; as a rule, active = well fitted curve in the direction sought with a large enough effect in the repeat runs; inconclusive = weak or mixed curves; inactive = no such curve, though single readings can be large; an effect the other way counts as inactive or inconclusive.

What was measured:
[1] = A CellTox Green Cytotoxicity Assay to monitor cytotoxicity in HEK293 cells - 40 hour (AID 1224871); also: nearly all actives have a fitted effect of over 45% in size; also: potency is read from the fitted curve at half-maximal effect
In short: (§1)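 Read-out: fluorescence of a cell-impermeant cyanine dye staining DNA of dead cells, proportional to cytotoxicity. HEK293, 600 cells/well with reagent, compound (23 nL DMSO) added after 5 h; reads at 0, 8, 16, 24, 32, 40 h.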

[2] = qHTS RealTime-Glo MT Cell Viability Assay in HEK293 cells - 16 hour (AID 1224872); also: nearly all actives have a fitted effect of over 50% in size; also: potency is read from the fitted curve at half-maximal effect
In short: (§2)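 Reads taken at 0, 8, 16, 24, 32 and 40 h from the same wells. HEK293 cells (600/well) carried RealTime-Glo reagents from seeding, with compound added after a 5 h settle at 37 C.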

[3] = qHTS RealTime-Glo MT Cell Viability Assay in HepG2 cells - 8 hour (AID 1224873); also: nearly all actives have a fitted effect of over 55% in size; also: potency is read from the fitted curve at half-maximal effect
In short: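 Real-time viability: cells seeded at 600 per well together with NanoLuc and cell-permeant prosubstrate, compounds added after 5 h incubation. Luminescence tracked at 0, 8, 16, 24, 32 and 40 h of exposure.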

[4] = qHTS RealTime-Glo MT Cell Viability Assay in HEK293 cells - 40 hour (AID 1224874); settings: RealTime-Glo luminescence; max response: stronger effect = lower value; also: nearly all actives have a fitted effect of over 50% in size; also: potency is read from the fitted curve at half-maximal effect
In short: (§3)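 Luminescence readout at each listed time point; HEK293, 600 cells/well, RealTime-Glo MT reagent added with cells; compounds pinned (23 nL in DMSO) after 5 h at 37 C; continuous culture at 37 C.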

[5] = A CellTox Green Cytotoxicity Assay to monitor cytotoxicity in HEK293 cells - 24 hour (AID 1224875); also: nearly all actives have a fitted effect of over 45% in size; also: potency is read from the fitted curve at half-maximal effect
In short: as §1

[6] = A CellTox Green Cytotoxicity Assay to monitor cytotoxicity in HepG2 cells - 16 hour (AID 1224876); also: nearly all actives have a fitted effect of over 45% in size; also: potency is read from the fitted curve at half-maximal effect
In short: (§4)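 HepG2, 600 cells/well premixed w/ CellTox Green; 5 h settle, 37 C/5% CO2; pintool cpd add (DMSO); 37 C, 40 h; fluorescence read at 0, 8, 16, 24, 32, 40 h.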

[7] = qHTS RealTime-Glo MT Cell Viability Assay in HepG2 cells - 32 hour (AID 1224877); also: nearly all actives have a fitted effect of over 55% in size; also: potency is read from the fitted curve at half-maximal effect
In short: (§5)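 HepG2 suspension premixed with RealTime-Glo reagents is plated at 600 cells per well and left 5 h at 37 C/5% CO2. Compounds in DMSO then go in, and bioluminescence reflecting viable cell number is recorded over 40 h.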

[8] = A CellTox Green Cytotoxicity Assay to monitor cytotoxicity in HepG2 cells - 24 hour (AID 1224878); also: nearly all actives have a fitted effect of over 45% in size; also: potency is read from the fitted curve at half-maximal effect
In short: as §4

[9] = A CellTox Green Cytotoxicity Assay to monitor cytotoxicity in HepG2 cells - 40 hour (AID 1224879); also: nearly all actives have a fitted effect of over 40% in size; also: potency is read from the fitted curve at half-maximal effect
In short: as §4

[10] = qHTS RealTime-Glo MT Cell Viability Assay in HEK293 cells - 0 hour (AID 1224880)
In short: as §3

[11] = A CellTox Green Cytotoxicity Assay to monitor cytotoxicity in HEK293 cells - 32 hour (AID 1224881); also: nearly all actives have a fitted effect of over 40% in size; also: potency is read from the fitted curve at half-maximal effect
In short: as §1

[12] = A CellTox Green Cytotoxicity Assay to monitor cytotoxicity in HepG2 cells - 0 hour (AID 1224882); also: nearly all actives have a fitted effect of over 35% in size
In short: as §4

[13] = A CellTox Green Cytotoxicity Assay to monitor cytotoxicity in HepG2 cells - 32 hour (AID 1224883); also: nearly all actives have a fitted effect of over 50% in size; also: potency is read from the fitted curve at half-maximal effect
In short: as §4

[14] = A CellTox Green Cytotoxicity Assay to monitor cytotoxicity in HEK293 cells - 8 hour (AID 1224884); also: nearly all actives have a fitted effect of over 35% in size; also: potency is read from the fitted curve at half-maximal effect
In short: as §1

[15] = qHTS RealTime-Glo MT Cell Viability Assay in HepG2 cells - 16 hour (AID 1224885); also: nearly all actives have a fitted effect of over 50% in size; also: potency is read from the fitted curve at half-maximal effect
In short: as §5

[16] = qHTS RealTime-Glo MT Cell Viability Assay in HEK293 cells - 24 hour (AID 1224886)
In short: as §2

[17] = qHTS RealTime-Glo MT Cell Viability Assay in HEK293 cells - 8 hour (AID 1224887); also: nearly all actives have a fitted effect of over 50% in size; also: potency is read from the fitted curve at half-maximal effect
In short: as §3

[18] = A CellTox Green Cytotoxicity Assay to monitor cytotoxicity in HEK293 cells - 16 hour (AID 1224888); also: nearly all actives have a fitted effect of over 35% in size; also: potency is read from the fitted curve at half-maximal effect
In short: as §1

[19] = qHTS RealTime-Glo MT Cell Viability Assay in HepG2 cells - 0 hour (AID 1224889); also: nearly all actives have a fitted effect of over 50% in size
In short: as §5

[20] = A CellTox Green Cytotoxicity Assay to monitor cytotoxicity in HepG2 cells - 8 hour (AID 1224890); also: nearly all actives have a fitted effect of over 45% in size; also: potency is read from the fitted curve at half-maximal effect
In short: as §4
% is scaled to controls: 0 for no effect and ±100 for the full control effect.

Cc1nc(N(C)C)nc(OC(=O)N(C)C)c1C
inactive: Potency [1] | Potency [2] | Potency [3] | max response [4] 2.7% | Potency [5] | Potency [6] | Potency [7] | Potency [8] | Potency [9] | outcome [10] | Potency [11] | Potency [12] | Potency [13] | Potency [14] | Potency [15] | Potency [16] | Potency [17] | Potency [18] | outcome [19] | Potency [20]

SCc1ccccc1
inactive: Potency [1] | Potency [2] | Potency [3] | max response [4] 5.57% | Potency [5] | Potency [6] | Potency [7] | Potency [8] | Potency [9] | outcome [10] | Potency [11] | Potency [12] | Potency [13] | Potency [14] | Potency [15] | Potency [16] | Potency [18] | outcome [19] | Potency [20]

CC(C)c1ccc(NC(=O)N(C)C)cc1
inactive: Potency [1] | Potency [2] | Potency [3] | max response [4] 3.89% | Potency [5] | Potency [6] | Potency [7] | Potency [8] | Potency [9] | outcome [10] | Potency [11] | Potency [12] | Potency [13] | Potency [14] | Potency [15] | Potency [16] | Potency [18] | Potency [20]

COC(=O)Cc1ccccc1
inactive: Potency [1] | Potency [2] | Potency [3] | max response [4] 7.1% | Potency [5] | Potency [6] | Potency [7] | Potency [8] | Potency [9] | outcome [10] | Potency [11] | Potency [12] | Potency [13] | Potency [14] | Potency [15] | Potency [17] | Potency [18] | outcome [19] | Potency [20]

O=C(O)CCCOc1ccc(Cl)cc1Cl
inactive: Potency [1] | Potency [2] | Potency [3] | max response [4] 28.1% and -0.413% | Potency [5] | Potency [6] | Potency [7] | Potency [8] | Potency [9] | outcome [10] | Potency [11] | Potency [12] | Potency [13] | Potency [14] | Potency [15] | Potency [16] | Potency [17] | Potency [18] | Potency [20]

CCc1ccccc1N
inactive: Potency [1] | Potency [2] | Potency [3] | max response [4] 1.07% | Potency [5] | Potency [6] | Potency [7] | Potency [8] | Potency [9] | outcome [10] | Potency [11] | Potency [12] | Potency [13] | Potency [14] | Potency [15] | Potency [16] | Potency [18] | outcome [19] | Potency [20]

C=CCOCC1CO1 (stereo not drawn)
inactive: Potency [1] | Potency [2] | Potency [3] | max response [4] -8.98% | Potency [5] | Potency [6] | Potency [7] | Potency [8] | Potency [9] | outcome [10] | Potency [11] | Potency [12] | Potency [13] | Potency [14] | Potency [15] | Potency [16] | Potency [18] | outcome [19] | Potency [20]

CC(C)(C)NCC(O)c1cc(Cl)c(N)c(C(F)(F)F)c1 (stereo not drawn)
inactive: Potency [1] | Potency [2] | Potency [3] | max response [4] 3.67% | Potency [5] | Potency [6] | Potency [7] | Potency [8] | Potency [9] | outcome [10] | Potency [11] | Potency [12] | Potency [13] | Potency [14] | Potency [15] | Potency [17] | Potency [18] | outcome [19] | Potency [20]

O=C([O-])c1ccccn1.O=C([O-])c1ccccn1.O=C([O-])c1ccccn1.[Cr+3]
inactive: Potency [1] | Potency [2] | Potency [3] | max response [4] 2.2% | Potency [5] | Potency [6] | Potency [7] | Potency [8] | Potency [9] | outcome [10] | Potency [11] | Potency [12] | Potency [13] | Potency [14] | Potency [15] | Potency [16] | Potency [17] | Potency [18] | outcome [19] | Potency [20]

C1CS1
inactive: Potency [1] | Potency [2] | Potency [3] | max response [4] 12% | Potency [5] | Potency [6] | Potency [7] | Potency [8] | Potency [9] | outcome [10] | Potency [11] | Potency [12] | Potency [13] | Potency [14] | Potency [15] | Potency [16] | Potency [18] | Potency [20]

O=C(Cl)OCCOCCOC(=O)Cl
inactive: Potency [1] | Potency [2] | Potency [3] | max response [4] 3.34% | Potency [5] | Potency [6] | Potency [7] | Potency [8] | Potency [9] | outcome [10] | Potency [11] | Potency [12] | Potency [13] | Potency [14] | Potency [15] | Potency [16] | Potency [17] | Potency [18] | outcome [19] | Potency [20]

CCCCCCCCCCCC[N+](C)(C)CCOc1ccccc1
inactive: outcome [10] | Potency [12] | outcome [19]
active: Potency [1] 19.5 µM and 23.9 µM | Potency [2] 19.5 µM and 19 µM | Potency [3] 55 µM and 23.9 µM | Potency [4] 6.92 µM and 9.52 µM | Potency [5] 17.4 µM and 23.9 µM | Potency [6] 24.6 µM and 19 µM | Potency [7] 19.5 µM and 7.56 µM | Potency [8] 15.5 µM and 8.49 µM | Potency [9] 12.3 µM and 6.74 µM | Potency [11] 17.4 µM and 23.9 µM | Potency [13] 13.8 µM and 8.49 µM | Potency [14] 24.6 µM | Potency [15] 43.7 µM and 21.3 µM | Potency [17] 43.7 µM and 23.9 µM | Potency [18] 21.9 µM and 23.9 µM | Potency [20] 55 µM and 26.8 µM

COc1ccc2c(c1OC)C(=O)O[C@H]2[C@@H]1c2cc3c(cc2CCN1C)OCO3
inactive: Potency [1] | Potency [2] | Potency [3] | max response [4] 4.68% | Potency [5] | Potency [6] | Potency [7] | Potency [8] | Potency [9] | outcome [10] | Potency [11] | Potency [12] | Potency [13] | Potency [14] | Potency [15] | Potency [17] | Potency [18] | outcome [19] | Potency [20]
